Screens deposited in PubChem by several laboratories.
TLR9-MyD88 inh: blocks human TLR9 binding to MyD88; Q9NR96+Q99836; CHO BLA complementation TLR9-MyD88, CCF4 FRET ratio; inhibition, % at 4.98 µM; 340,000 tested, 0.21% active; AID 504734;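 active = inhibition above the mean over all tested compounds plus 3 SD, cut at about 21% in these data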
TLR4 MyD88 comp: inhibitors of human TLR4-MyD88 binding; AID 861; inhibition, % at 8.4 µM; 200,000 tested, 0.18% active; HeLa CL3-4 TLR4/MyD88 BLA complementation, FRET ratio; in the data active = inhibition above about 25%
HSF1 activator: increases HSF-1 driven luciferase reporter signal | AID 504408 | NIH3T3-HGL HSF-1 luciferase reporter, MG132, 8 h; 100% = twice DMSO control signal | 300,000 tested, 1.7% active | activation, % at 9 µM;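 active = mean replicate activation of at least 50% with a set share of replicates each reaching 50%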
HSF1 inh: HSF1 inhibition | AID 2098 | 300,000 tested, 0.77% active | activity change, negative = inhibition, % at 7.5 µM (by protocol) | NIH3T3-HGL HSE-luciferase, MG132-induced, luminescence 8 h; stronger effect = lower value;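 active = more than half of replicate wells show activity change below -50%, luminescence cut by over half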;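 note: luciferase reports HSF-1 transcriptional activity via heat shock element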
NOD2 RIPK2 PPI: NOD2-RIPK2 protein interaction inhibition; O43353; CHO BLA complementation NOD2-RIPK2, CCF4 ratio; inhibition, % at 4.98 µM; 360,000 tested, 0.38% active; AID 624267; in the data active = inhibition above about 21%
Target sequence (O43353 whole entry, looked up): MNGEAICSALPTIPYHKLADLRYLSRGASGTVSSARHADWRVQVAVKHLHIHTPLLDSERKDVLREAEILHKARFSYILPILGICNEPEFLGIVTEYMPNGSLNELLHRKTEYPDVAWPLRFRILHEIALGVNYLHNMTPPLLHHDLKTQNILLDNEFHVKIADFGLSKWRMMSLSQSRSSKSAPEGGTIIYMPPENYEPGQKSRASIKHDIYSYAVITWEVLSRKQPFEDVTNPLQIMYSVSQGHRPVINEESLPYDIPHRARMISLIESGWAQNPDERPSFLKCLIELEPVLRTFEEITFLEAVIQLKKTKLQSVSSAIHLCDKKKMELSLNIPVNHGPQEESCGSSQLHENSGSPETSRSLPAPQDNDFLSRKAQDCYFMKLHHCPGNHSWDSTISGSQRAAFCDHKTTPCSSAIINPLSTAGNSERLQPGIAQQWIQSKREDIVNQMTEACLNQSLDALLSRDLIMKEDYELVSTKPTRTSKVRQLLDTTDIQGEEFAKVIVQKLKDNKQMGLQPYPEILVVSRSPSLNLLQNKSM
A number is an active result; . = inactive; / = no result shown. The list is not random: actives were taken first. Their share in the collection is about 2.4%.

SMILES | TLR9-MyD88 inh | TLR4 MyD88 comp | HSF1 activator | HSF1 inh | NOD2 RIPK2 PPI
COc1ccc2c(c1)C1=NN(/C(C)=C/C(C)=O)C(c3ccc(F)cc3)C1CC2 (stereo not drawn) | . | . | 53 | . | .
CC(=C/c1ccccc1)/C=N/NC(=O)c1cccs1 | / | / | 55 | . | .
Cc1cccc(-[n+]2c(C)cc(C)c3c(=O)[nH]c(=O)[nH]c32)c1 | . | . | 63.2 | . | .
c1ccc2c(c1)-c1nc3ccccc3cc1C2N1CCOCC1 (stereo not drawn) | . | / | / | / | .
COc1ccc([C@H]2C[C@H](n3cc(C4CC4)nn3)[C@@H](O)CN2CC2CCCCC2)cc1 | . | / | / | / | .
COc1ccc(NC(=O)N(C)C[C@@H]2OCc3cn(nn3)CCCC(=O)N([C@H](C)CO)C[C@H]2C)cc1 | . | / | / | / | .
Cc1cccc(/C=N\NC(=O)c2ccc(Cl)cc2)c1O | . | . | 259 | . | .
Cc1noc(C)c1CSCC(=O)Nc1ccc(OC(F)F)c(Cl)c1 | . | / | . | . | .
Cc1ccc(Cl)c(NC(=O)COC(=O)c2cc[n+]([O-])cc2)c1Cl | . | / | / | / | .
O=C(/C=C/c1cccc([N+](=O)[O-])c1)NC(=S)Nc1cccc(NC(=O)c2ccccc2Cl)c1 | . | . | 61 | . | .
Cc1cc(C)c(NC(=O)CSCc2c(C)noc2C)c(Cl)c1 | . | / | / | / | .
Cc1cccc(C)c1NC(=O)CN(C)C(=O)CSC(=S)N1CCCC1 | . | / | . | . | .
CCOC(=O)Cn1nnnc1C(C(C)C)N(Cc1cc2c(C)cc(C)cc2[nH]c1=O)C1CCCC1 (stereo not drawn) | . | . | 123 | . | .
N=C1c2ccccc2CN1NC(=O)COc1ccc(Cl)cc1 | . | . | . | . | .
N#C/C(=C\c1ccc(Cl)cc1)c1nc2ncccc2[nH]1 | . | . | 54 | . | .
COc1ccc(-c2nnc(SCC(=O)c3ccc(C)o3)o2)cc1 | . | . | . | . | .
CCN(CCCNC(=O)CCc1nc(-c2ccc(C)cc2)no1)c1cccc(C)c1 | . | . | 59.1 | . | .
CCN(CC)c1ccc(NC(=O)c2ccco2)cc1 | . | . | . | . | .
Cc1ccc(C(=O)N2CCN(S(=O)(=O)c3ccc(Br)cc3)CC2)o1 | . | / | . | . | .
CCNc1nc(NCC)n2c(SCC(=O)Nc3ccc(Br)cc3F)nnc2n1 | . | / | . | . | .
CC(=O)c1cccc(NC(=O)c2ccc(OC3CSC3)cc2)c1 | . | . | . | . | .
CCOc1ccccc1C(=O)Nc1ccc(NC(=O)c2ccccc2)cc1 | . | / | . | -79 | .
CSc1ncccc1C(=O)OCC(=O)c1ccccc1 | . | . | . | . | .
CSc1ccccc1C(=O)Nc1ccc2c(c1)CCC2 | . | / | . | . | .
COc1ccc(CCNC(=O)COc2ccc(N(C)S(=O)(=O)c3ccc(C)cc3)cc2)cc1 | . | . | 53 | . | .
SMILES | TLR9-MyD88 inh | TLR4 MyD88 comp | HSF1 activator | HSF1 inh | NOD2 RIPK2 PPI
COc1cc(C(=O)Nc2ccc3ccccc3c2)cc(OC)c1OC | / | / | . | . | /
C#CCSc1nnc(-c2cccc3ccccc23)o1 | . | . | 69 | . | .
Cc1cc(NC(=S)NC(=O)/C=C/c2ccc(S(=O)(=O)N3CCOCC3)cc2)ccc1Br | . | . | 100 | . | .
O=C(N/N=C/C(Br)=C/c1ccccc1)C(O)c1ccccc1 (stereo not drawn) | . | / | 61 | . | .
O=C(C1=C(c2ccccc2)C(=O)c2ccccc2C1=O)c1ccccc1 | . | . | 82 | . | .
COc1ccc(C(=O)Cn2c(C(=O)/C=C/c3ccccc3)nc3ccccc32)cc1 | . | . | 341 | . | .
CCOc1ccc(N(CC(=O)NC2CCCCC2)S(=O)(=O)c2ccccc2)cc1 | . | / | . | . | .
Cc1ccc(C(=O)OCC(=O)NNC(=O)COc2ccc(Cl)cc2)c(O)c1 | . | / | . | . | .
Cn1cc(-c2nnc(-c3ccccc3)o2)c2ccccc21 | . | . | 65.5 | . | .
CCN1/C(=C(\O)c2ccccc2)C(=O)c2ccccc2S1(=O)=O | . | . | . | -70 | .
NC(=O)c1sc2nc(-c3ccccc3)ccc2c1N | . | / | . | . | .
O=C(N/N=C/c1cccc([N+](=O)[O-])c1)c1cccs1 | . | . | 54 | . | .
COc1cc(C(c2c(C)[nH][nH]c2=O)c2c(C)[nH][nH]c2=O)ccc1OC(=O)c1cccc([N+](=O)[O-])c1 | . | . | / | / | .
COc1cc(/C=C(\C#N)C(=O)Nc2cccc(C(=O)O)c2)ccc1OCc1ccc(F)cc1 | . | / | 77.4 | . | .
Cc1cc(C)c(C(CC(=O)c2cccs2)C(C#N)C#N)c(C)c1 (stereo not drawn) | . | . | 122 | . | .
Nc1nc(-c2ccccc2)nc2sc3c(c12)CCCC3 | . | . | 85 | . | .
CC(C)c1ccc(/C=C/C(=O)NC2=NCCS2)cc1 | / | . | . | . | /
Cc1ccnc(Nc2nc(-c3ccc(F)cc3)cs2)c1 | . | / | 80 | . | .
Cc1sc2nc(CSc3nc4ccccc4c(=O)n3CCCN3CCOCC3)[nH]c(=O)c2c1C | . | . | 60.9 | . | .
Cc1ccccc1C(=O)NC(=S)Nc1ccccc1C(=O)O | . | . | . | . | .
CC1CCc2nc(NC(=O)C3CC3)sc2C1 (stereo not drawn) | . | . | . | . | .
Cc1ccc(NC(=O)c2cc(-c3ccco3)on2)cc1C | . | . | 55 | . | .
CN(CC(=O)Nc1cccc(F)c1)C(=O)c1ccccc1CCc1ccccc1 | . | / | . | . | .
COc1ccc(CCN=C(NS(=O)(=O)c2ccc(Cl)cc2)c2ccccc2)cc1 | / | . | . | . | /
O=C1C=C(c2ccc3cc[nH]c3c2)C[C@@H](c2ccc3c(c2)OCO3)C1 | . | / | / | / | .
SMILES | TLR9-MyD88 inh | TLR4 MyD88 comp | HSF1 activator | HSF1 inh | NOD2 RIPK2 PPI
COC(=O)c1ccc(OC(=O)CS(=O)c2ccccc2[N+](=O)[O-])cc1 (stereo not drawn) | . | . | . | . | .
CC[C@]12c3[nH]c4ccccc4c3CCN1C(=O)C(CC(=O)NCc1cccc(C(F)(F)F)c1)C[C@@H]2C(=O)N1CCN(C(=O)c2ccco2)CC1 (stereo partly drawn) | . | / | / | / | .
COC(=O)COc1cc(Cl)c(C=O)cc1OC | . | . | . | . | .
CCn1c(Cc2ccccc2)nnc1SCC(=O)Nc1ccccc1O | . | . | 51 | . | .
Fc1ccccc1CSc1nc2ccccc2[nH]1 | . | . | 71.4 | . | .
Cc1cc2cc(CN(Cc3ccco3)C(=S)NCC3CCCO3)c(=O)[nH]c2cc1C (stereo not drawn) | . | . | 70 | . | .
Nc1cc(S(=O)(=O)Nc2ccccc2Cl)ccc1N1CCCCC1 | . | / | / | / | .
CC1(C(=O)Nc2ccc3c(c2)OCCO3)CCN1C(=O)C1(c2ccc(Cl)cc2)CC1 (stereo not drawn) | / | / | / | / | .
CCCCN(CCCC)C(=O)CSc1nnc(-c2cc(OC)c(OC)c(OC)c2)o1 | . | . | . | . | .
COCc1cc(=O)oc2cc(NC(=O)c3ccc(C(C)(C)C)cc3)ccc12 | . | / | 57 | . | .
CC(C)N1C(=O)S/C(=C\c2ccc(-c3ccc(Cl)c(C(=O)O)c3)o2)C1=O | . | / | . | . | .
COc1cc(NC(=O)c2ccc([N+](=O)[O-])o2)ccc1NC(=O)c1ccco1 | . | / | 124.9 | . | .
